Anthrax LF inh2: blocks Bacillus anthracis lethal factor protease | AID 588501 | 360,000 compounds, 0.12% hits | multiplex microsphere protease cleavage assay, LF | P15917 | inhibition, % at 10 µM; note: plate controls were buffer without enzyme for full effect and enzyme alone for no effect
Target sequence (P15917 whole entry, looked up): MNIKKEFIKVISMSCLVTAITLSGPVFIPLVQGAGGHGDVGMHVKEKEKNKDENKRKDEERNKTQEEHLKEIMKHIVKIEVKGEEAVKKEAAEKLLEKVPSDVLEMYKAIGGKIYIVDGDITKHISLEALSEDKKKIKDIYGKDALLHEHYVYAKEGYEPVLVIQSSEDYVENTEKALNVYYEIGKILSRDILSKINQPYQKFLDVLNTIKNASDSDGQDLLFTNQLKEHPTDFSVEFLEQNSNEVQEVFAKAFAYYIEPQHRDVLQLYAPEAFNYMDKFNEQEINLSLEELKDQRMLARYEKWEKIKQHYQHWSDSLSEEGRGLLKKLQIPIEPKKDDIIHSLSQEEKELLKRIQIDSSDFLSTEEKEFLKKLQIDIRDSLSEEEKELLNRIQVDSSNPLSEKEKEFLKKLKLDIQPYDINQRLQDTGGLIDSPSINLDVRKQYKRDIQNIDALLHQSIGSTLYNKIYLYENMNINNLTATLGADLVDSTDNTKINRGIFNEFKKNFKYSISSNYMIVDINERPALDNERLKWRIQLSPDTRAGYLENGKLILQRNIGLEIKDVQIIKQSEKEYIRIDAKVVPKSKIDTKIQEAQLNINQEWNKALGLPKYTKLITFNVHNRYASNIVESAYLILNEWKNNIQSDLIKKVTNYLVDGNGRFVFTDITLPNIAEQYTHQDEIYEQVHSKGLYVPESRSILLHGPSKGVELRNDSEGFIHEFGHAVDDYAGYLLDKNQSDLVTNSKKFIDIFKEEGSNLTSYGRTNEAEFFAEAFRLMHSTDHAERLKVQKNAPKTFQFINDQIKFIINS
SARS 3CLpro inh: SARS-CoV 3CLpro protease inhibition | P0C6X7 | recombinant SARS-CoV 3CLpro, quenched FRET peptide cleavage | inhibition, % at 6 µM | 290,000 compounds, 0.14% hits | AID 1706; in the data active = inhibition above about 12%
CCHFV vOTU inh: CCHFV vOTU protease inhibition. Pep-AMC fluorescence. inhibition, % at 11.5 µM. 370,000 compounds, 0.55% hits; in the data active = inhibition above about 30%; note: 0% = vehicle wells with enzyme and 100% = no enzyme wells
Autofluor counter: compound fluorescence in toxin protease inhibitor counterscreen | compound autofluorescence counterscreen, microsphere flow cytometry; hits give high values | fluorescence intensity (no concentration beside the values) | 360,000 compounds, 3.1% hits | AID 624483; in the data active = fluorescence intensity above about 16000; inconclusive = no clear call, values can overlap the other calls
BoNT-A LC inh2: BoNT A light chain protease inhibition | multiplex microsphere protease substrate cleavage, flow cytometry | 360,000 compounds, 0.17% hits | AID 588499 | inhibition, % at 10 µM; note: plate controls were buffer without enzyme for full effect and enzyme alone for no effect
BoNT F protease: inhibitors of Botulinum neurotoxin F light chain protease | 360,000 compounds, 0.22% hits | inhibition, % at 10 µM | Multiplex microsphere protease cleavage assay, flow cytometry | AID 588497; in the data active = inhibition above about 35%, passing the limit was not always enough; inconclusive = no clear call, values can overlap the other calls; note: plate controls were buffer without enzyme for full effect and enzyme alone for no effect
The depositor's hits bear a star; ? = inconclusive; . = no result given. Rows were chosen to be rich in hits. Some 3.9% of all compounds tested hit in one or more screens of this group. Cut-off read from the data, not from the text of the source, unless noted: active = inhibition above about 30%; inconclusive = no clear call, values can overlap the other calls; inactive = below that.

SMILES | Anthrax LF inh2 | SARS 3CLpro inh | CCHFV vOTU inh | Autofluor counter | BoNT-A LC inh2 | BoNT F protease
O=C(c1c(F)cccc1F)N1CCN(CCOc2ccccc2)CC1 | 3 | 2 | 6 | 4384 | -6 | 8
Cc1ccccc1NC(=S)NNC(=O)c1ccoc1C | 0 | 5 | -10 | 24040* | -5 | -6
COc1ccc(NC(=O)c2cc(-c3cc(F)ccc3OC(C)C)n[nH]2)cc1OC | -4 | . | -4 | 2856 | 0 | -6
Cc1nc2ccc3[nH]snc3c2n1 | -1 | -5 | 7 | 23032* | 0 | 2
C=C(C)CN1C(=O)C(O)(CC(=O)c2ccc3c(c2)OCCO3)c2ccccc21 (stereo not drawn) | 0 | 3 | 2 | 3347 | 0 | -8
CC(NC(=O)c1ccc2c(c1)OCCO2)C(=O)O (stereo not drawn) | -1 | 2 | -22 | 12522 | 0 | 0
Cc1ccc(S(=O)(=O)NC(=O)NC2=NC(C)(C)N(c3ccc(Cl)c(Cl)c3)C(N)=N2)cc1 | 2 | . | 0 | 5799 | 0 | 0
Cc1ccccc1NC(=O)c1ccc(F)c(S(=O)(=O)N2CCN(c3ccccn3)CC2)c1 | -3 | -2 | . | 23271* | -4 | -4
CCN1/C(=C\C(=S)Nc2ccccc2)Sc2ccccc21 | -5 | 3 | 1 | 3324 | 39* | -45
OCC(CO)(CO)N=Cc1c(O)ccc2ccccc12 | 0 | 4 | 18 | 16546* | 0 | 2
Cc1ccc(Cn2c(C(=O)NCCCN3CCOCC3)cc3sccc32)cc1 | -5 | 5 | . | 24158* | -2 | -3
CN(C)CC(C)(C)CNC(=O)c1cc(=O)c2ccccc2o1 | -1 | 4 | 1 | 21817* | 2 | 3
O=C1CC(=O)CC(c2ccccc2)C1 | -2 | 0 | 14 | 2171 | 0 | 0
CC12CCC(=O)N1C(C(=O)NNC(=O)c1cccc(Cl)c1)CS2 (stereo not drawn) | -4 | . | -3 | 11021 | -26 | -51
O=C1N(Cc2ccc(F)cc2Cl)c2ccccc2C12OCCCO2 | 0 | -1 | -6 | 19128* | 2 | -1
O=C(CCCCCN1C(=O)C2C3C=CC(C3)C2C1=O)Nc1cc(F)cc(F)c1 (stereo not drawn) | . | . | 3 | . | . | .
CCOC(=O)Cn1nnc(-c2ccc(S(C)(=O)=O)cc2)n1 | -2 | -3 | -8 | 23651* | 0 | -2
CC(C)(C)c1nnc(N/N=C/c2ccc(Br)cc2)n(N)c1=O | -3 | -1 | 24 | 2125 | 0 | -4
COc1ccc(N(CC(=O)Nc2ccccc2C(=O)NCc2ccco2)S(C)(=O)=O)cc1 | -2 | -3 | 6 | 22786* | 0 | 1
CCN1CCCCC(NC(=O)c2ccc(C)cc2)C1=O (stereo not drawn) | . | . | 5 | . | . | .
CCN(C(=O)COC(=O)C12CC3CC(CC(O)(C3)C1)C2)c1c(N)n(Cc2ccccc2)c(=O)[nH]c1=O | 5 | . | 3 | 3610 | -1 | -5
Cc1cccc2c1N(N=O)CCC2 | -1 | 3 | -22 | 2059 | -2 | -28
CC(=O)c1ccc(NC(=O)CSc2nnc(NC(=O)CN3CCOCC3)s2)cc1 | -3 | -1 | 10 | 5339 | 0 | -4
CCOC1=C2[C@H](c3ccc(Cl)cc3)N(S(=O)(=O)c3ccc(C)cc3)C[C@H]2n2c(=O)n(-c3ccccc3)c(=O)n2C1 | -5 | . | -2 | 5443 | 0 | -12
CC(C)Cn1c(NCCO)nc2ccccc21 | -1 | -2 | -5 | 19740* | 1 | 0
SMILES | Anthrax LF inh2 | SARS 3CLpro inh | CCHFV vOTU inh | Autofluor counter | BoNT-A LC inh2 | BoNT F protease
c1ccc(-n2nnnc2Sc2n[nH]c(-c3ccncc3)n2)cc1 | -2 | -1 | -4 | 24881* | -3 | -6
COc1cc2c(cc1NC(=O)COc1ccccc1OC)oc1ccccc12 | -1 | -2 | 4 | 20273* | 1 | 0
CCC(CO)Nc1ccc([N+](=O)[O-])c2cccnc12 (stereo not drawn) | 0 | 2 | 22 | 22808* | -2 | -5
CN(C)CCN1C(=O)C(=O)/C(=C(/O)c2ccc(F)cc2)C1c1ccccc1F (stereo not drawn) | -10 | 3 | -3 | 22555* | 1 | 3
COc1ccc(OC)c(-c2nn(-c3ccccc3)cc2C(=O)NCC(c2cccs2)N2CCOCC2)c1 (stereo not drawn) | ? | . | 0 | 5295 | ? | ?
COc1ccc(OS(=O)(=O)c2ccc(N3C(=O)CCC3=O)cc2)cc1 | -17 | 0 | -12 | 3689 | 0 | -5
CC(=O)Nc1ccc(S(=O)(=O)NCCC(=O)OCC(=O)c2cccc(Br)c2)cc1 | . | . | -7 | . | . | .
Cc1ccnc(N/C=C(/NC(=O)c2ccccc2)C(=O)N/N=C\c2ccc(Cl)cc2)n1 | -2 | 1 | 4 | 4524 | 0 | -1
Cc1cccc(NC(=O)c2cc(-c3ccccn3)nc3ccccc23)c1C | -2 | -1 | 2 | 4540 | -1 | -1
COc1ccc(-c2cnc3c(-c4ccc(F)cc4)cnn3c2N)cc1 | 0 | -7 | -8 | 3654 | -1 | 3
CC1CCCN(C(=O)C2(NC(=O)Nc3cccc(F)c3)CCCCC2)C1 (stereo not drawn) | -5 | 3 | 1 | 4237 | -1 | -5
Cc1ccc(S(=O)(=O)NCCC(=O)NC2CCCC2)cc1 | 1 | -4 | -13 | 20213* | ? | 2
Cc1cc(C)n2c(SCC(=O)Nc3cc(S(=O)(=O)N(C)C)ccc3C)nnc2n1 | -3 | . | -22 | 4056 | -1 | 0
c1ccc2c(N3CCCCC3)ncnc2c1 | -4 | 1 | -2 | 4588 | -1 | 14
Cc1nnc(SCC(=O)Nc2nc(-c3ccccc3)cs2)n1N | -3 | -4 | -19 | 22717* | -1 | -1
COc1ccc(NC(=O)c2oc3ccccc3c2C)c(OC)c1 | 0 | 2 | 8 | 22634* | ? | -3
N#Cc1c(NC(=O)CSC2=NCCS2)sc2c1CCCC2 | -1 | 1 | -3 | 16243* | 0 | -3
CSCCC(NC(=O)c1cncc(Br)c1)C(=O)O (stereo not drawn) | -6 | -7 | -3 | 20225* | 8 | 7
O=C(CSCc1ccc(F)cc1)N1CCN(c2ccccc2)CC1 | -1 | 3 | 5 | 23909* | -5 | -3
N/C(=N\OC(=O)c1ccc(Br)cc1)c1ccccc1 | -2 | 3 | 3 | 25293* | -5 | -5
CN(C)CCCNC(=O)C[C@@H]1CC[C@@H]2[C@H](COc3ccc(NC(=O)c4cccc(F)c4)cc3C(=O)N2C)O1 | . | . | -1 | . | . | .
CC(C)Sc1nnc([C@@H](N)Cc2ccccc2)o1 | 2 | 6 | -2 | 16323* | 0 | 0
Cc1snc(S(=O)(=O)Cc2ccccc2Cl)c1C#N | -3 | -12 | 3 | 21018* | -1 | -1
C=CCn1c(=O)[nH]c2cc(C(=O)N3CCN(c4cc(C)ccc4C)CC3)ccc2c1=O | -2 | 2 | 7 | 16226* | 0 | 2
CC1CCN(c2ccc(NC(=S)NC(=O)c3ccco3)cc2)CC1 | -2 | 4 | 0 | 3138 | 0 | 2
COc1ccc(OC)c(CN2C(=O)c3ccccc3C2c2nnnn2-c2c(C)cccc2C)c1 (stereo not drawn) | -3 | . | -1 | 5543 | 1 | -6
COc1ccccc1N1CCc2c(C)nc3c(OC)cccc3c21 | 1 | 0 | . | 22775* | -2 | -6
CCOC(=O)N1CCN(C(=O)CN(c2ccc(OC)c(OC)c2)S(C)(=O)=O)CC1 | 1 | 4 | -6 | 16773* | -1 | 2

Source: PubChem
